Records with an inconclusive call do not appear. Unless noted, calls come from the whole dose curve; as a rule, active = well fitted curve in either direction with a large enough effect (not every such curve was filed as active); inconclusive = small, poorly fitted or top-dose-only effect, or another doubt; inactive = flat fitted curve, though single readings scatter.
Experiments:
[1] = AP1 Signaling Pathway (AID 357); conditions: ME-180 AP-1-bla reporter, EGF-induced, beta-lactamase ratio, 5 h; at 17.2 µM (top of the series) unless noted;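 note: ME-180 reporter cells stimulated with EGF at its EC50 level; % is set by controls: 0 for no effect and ±100 for the full control effect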
Method in brief: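 A ratiometric CCF4 readout (405 nm excitation; 460 and 530 nm emission) quantified AP-1-driven beta-lactamase in ME-180 cells after 5 h with compound and EC50 EGF; AC50 values were derived for activators and inhibitors.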

[2] = NFAT Signaling Pathway (AID 444); conditions: Jurkat NFAT-bla M1, carbachol, beta-lactamase ratio, 5 h; at 17.2 µM (top of the series) unless noted;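 note: carbachol stimulus at about its EC50 of 1 µM final; % is set by controls: 0 for no effect and ±100 for the full control effect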
Method in brief: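 Read-out: CCF4 FRET ratio (460 nm/530 nm) after 1 h RT dye loading, used for %activity and AC50 from titration series. Cells: Jurkat NFAT-β-lactamase/M1 line, treated with compound plus 1 uM carbachol for 5 h, 37 °C.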

[3] = Stat Signaling Pathway (AID 446); conditions: ME-180 SIE beta-lactamase reporter, IL-6 stimulated, 5 h; at 17.2 µM (top of the series) unless noted;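 note: ME-180 cervical cancer cells given 40 pM IL-6 alongside compound; SIE-controlled beta-lactamase reporter measured as 460/530 nm FRET emission ratio; % is set by controls: 0 for no effect and ±100 for the full control effect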
Method in brief: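 ME-180 SIE-bla cells; overnight plating; cpd + IL-6 40 pM, 5 h, 37 C; LiveBLAzer 2.5 h RT; 460/530 nm emission ratio. Normalized to 300 pM IL-6 and 125 nM JAK inhibitor controls.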

[4] = target: Glucocorticoid receptor (Homo sapiens) (UniProt P04150); assay: GR-GFP Redistribution (AID 450;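 active = compounds whose dose series gives a full or clear partial fitted curve of increased nuclear translocation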; note: potency is the fitted concentration of half-maximal effect)
Chain of Glucocorticoid receptor (Homo sapiens) (P04150 whole entry, looked up): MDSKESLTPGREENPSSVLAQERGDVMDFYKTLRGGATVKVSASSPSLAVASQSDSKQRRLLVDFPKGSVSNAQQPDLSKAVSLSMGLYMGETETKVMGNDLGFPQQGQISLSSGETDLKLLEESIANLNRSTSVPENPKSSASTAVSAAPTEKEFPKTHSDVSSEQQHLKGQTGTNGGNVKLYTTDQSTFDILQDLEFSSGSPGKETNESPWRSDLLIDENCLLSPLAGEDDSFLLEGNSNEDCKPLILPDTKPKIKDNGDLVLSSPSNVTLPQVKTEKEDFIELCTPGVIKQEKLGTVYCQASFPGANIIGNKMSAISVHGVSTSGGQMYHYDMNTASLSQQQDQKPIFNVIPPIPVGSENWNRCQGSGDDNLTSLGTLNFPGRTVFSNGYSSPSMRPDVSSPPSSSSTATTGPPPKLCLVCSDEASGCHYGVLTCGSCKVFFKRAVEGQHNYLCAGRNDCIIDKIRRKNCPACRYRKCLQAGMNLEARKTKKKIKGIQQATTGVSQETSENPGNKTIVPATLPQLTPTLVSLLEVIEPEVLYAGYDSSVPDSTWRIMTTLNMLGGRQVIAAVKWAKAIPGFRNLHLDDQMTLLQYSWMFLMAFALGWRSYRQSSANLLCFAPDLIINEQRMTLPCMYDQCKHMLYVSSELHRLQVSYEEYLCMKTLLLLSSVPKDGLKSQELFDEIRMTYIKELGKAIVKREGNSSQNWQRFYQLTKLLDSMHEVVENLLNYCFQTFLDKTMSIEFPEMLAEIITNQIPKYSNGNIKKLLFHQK

CCSc1nnc(NC(=O)C(C)(C(F)(F)F)C(F)(F)F)s1
inactive: activity change, negative = inhibition [1] -11.1% | activity change, negative = inhibition [2] -18.1% | activity, negative = inhibition [3] -24.8% | Potency [4] > 20.6 µM

COc1ccc2nc(/N=C(\N)NC(=O)C(C)(C)C)nc(C)c2c1
inactive: activity change, negative = inhibition [1] 1.33% | activity change, negative = inhibition [2] 0.865% | activity, negative = inhibition [3] 0.61% | Potency [4] > 20.6 µM

COc1c(O)ccc2cnn(-c3ccccc3C)c(=O)c12
inactive: activity change, negative = inhibition [1] 12.5% | activity change, negative = inhibition [2] -7.24% | activity, negative = inhibition [3] 25.4% | Potency [4] > 20.6 µM

Cc1c(C(=O)O)c(=S)sn1CCOc1ccccc1
inactive: activity change, negative = inhibition [1] -0.1% | activity change, negative = inhibition [2] 10.4% | activity, negative = inhibition [3] 5.37% | Potency [4] > 20.6 µM

COC(=O)c1ccc(C2/C(=C(\O)c3cccc(OC)c3)C(=O)C(=O)N2CCCN2CCOCC2)cc1 (configuration not stated)
inactive: activity change, negative = inhibition [1] 3.85% | activity change, negative = inhibition [2] -2.61% | activity, negative = inhibition [3] 15.2% | Potency [4] > 20.6 µM

CSC1=C(C#N)C(C)CC(=O)N1 (configuration not stated)
inactive: activity change, negative = inhibition [1] 3.08% | activity change, negative = inhibition [2] -0.632% | activity, negative = inhibition [3] 3.87% | Potency [4] > 20.6 µM

COc1cc(C2NC(=O)NC(C)=C2C(=O)Nc2cccc(C)c2C)cc(OC)c1OC (configuration not stated)
inactive: activity change, negative = inhibition [1] 2.82% | activity change, negative = inhibition [2] 10.2% | activity, negative = inhibition [3] -2.31% | Potency [4] > 20.6 µM

Cn1c(N)c(C#N)c2c(c1=S)CSC(C)(C)C2
inactive: activity change, negative = inhibition [1] 1.02% | activity change, negative = inhibition [2] -25.2% | activity, negative = inhibition [3] -2.98% | Potency [4] > 20.6 µM

CCOCCn1c(SC)nc2c1c(=O)[nH]c(=O)n2C
inactive: activity change, negative = inhibition [1] 11% | activity change, negative = inhibition [2] -1.92% | activity, negative = inhibition [3] -1.1% | Potency [4] > 20.6 µM

Cn1cccc1/C=N/n1cnnc1
inactive: activity change, negative = inhibition [1] -2.1% | activity change, negative = inhibition [2] -1.22% | activity, negative = inhibition [3] 4.51% | Potency [4] > 20.6 µM

CCOC(=O)C1=C(C)N=C2SC(C)C(=O)N2C1c1cccc(F)c1 (configuration not stated)
inactive: activity change, negative = inhibition [1] -17.6% | activity change, negative = inhibition [2] 7.16% | activity, negative = inhibition [3] 1.84% | Potency [4] > 20.6 µM

COc1ccccc1C1CC(c2ccc(Cl)cc2)Nc2nc(N)nn21 (configuration not stated)
inactive: activity change, negative = inhibition [1] 6.6% | activity change, negative = inhibition [2] 22.1% | activity, negative = inhibition [3] -2.9% | Potency [4] > 20.6 µM

COc1ccc(-c2onc(C)c2-c2ccccc2)c(O)c1
inactive: activity change, negative = inhibition [1] -16.7% | activity change, negative = inhibition [2] 9.81% | activity, negative = inhibition [3] -25.2% | Potency [4] > 20.6 µM

CCSc1nnc(N(CCC#N)CCC#N)s1
inactive: activity change, negative = inhibition [1] 8.14% | activity change, negative = inhibition [2] -7.48% | activity, negative = inhibition [3] -1.67% | Potency [4] > 20.6 µM

Cc1ccc2[nH]c3c(c2c1)CN(C(=O)CN1CC(C)OC(C)C1)CC3 (configuration not stated)
inactive: activity change, negative = inhibition [1] -2.87% | activity change, negative = inhibition [2] -2.75% | activity, negative = inhibition [3] 2.26% | Potency [4] > 20.6 µM

CCCOc1ccc(Cn2c(O)cc(=O)[nH]c2=O)cc1
inactive: activity change, negative = inhibition [1] -5.5% | activity change, negative = inhibition [2] 7.39% | activity, negative = inhibition [3] -0.906% | Potency [4] > 20.6 µM

CCOC(=O)CSC1=C(C#N)C(c2ccc3c(c2)OCO3)CC(=O)N1 (configuration not stated)
inactive: activity change, negative = inhibition [1] -5.02% | activity change, negative = inhibition [2] 4.11% | activity, negative = inhibition [3] 3.81% | Potency [4] > 20.6 µM

Nc1ccc2[nH]ncc2c1
inactive: activity change, negative = inhibition [1] 5.98% | activity change, negative = inhibition [2] -1.96% | activity, negative = inhibition [3] -0.564% | Potency [4] > 20.6 µM

Source: PubChem BioAssay (NCATS)
